Measured values published in PubChem BioAssay AID504766 (The Scripps Research Institute Molecular Screening Center, 2011).
Screen size: about 340,000 compounds; about 3,400 (1%) were called active. The list comes from a sample in which actives are over-represented; it also holds similar structures and randomly drawn compounds. A number with no mark means an inactive call.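 How the source made its calls: active means inhibition above the mean over all tested compounds plus 3 SD (cut at about 4.2% in these data); inactive means the rest.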

The compounds below were run against Nuclear receptor subfamily 0 group B member 1 (Homo sapiens) (UniProt P51843) (assay: relief of DAX1 transcriptional repression – cell-based, HEK293, Gal4-DAX1, luciferase luminescence, primary screen (AID 504766;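 further: 0% = DAX1-transfected cells with DMSO and 100% = empty-vector control cells with DMSO; inhibition shows as a rise in luminescence from relieved DAX1 repression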)). Details: HEK293 Gal4-DAX1 luciferase reporter, at 6.75 µM, active compounds read high.
Chain of Nuclear receptor subfamily 0 group B member 1 (Homo sapiens) (P51843 207-470 limits assumed): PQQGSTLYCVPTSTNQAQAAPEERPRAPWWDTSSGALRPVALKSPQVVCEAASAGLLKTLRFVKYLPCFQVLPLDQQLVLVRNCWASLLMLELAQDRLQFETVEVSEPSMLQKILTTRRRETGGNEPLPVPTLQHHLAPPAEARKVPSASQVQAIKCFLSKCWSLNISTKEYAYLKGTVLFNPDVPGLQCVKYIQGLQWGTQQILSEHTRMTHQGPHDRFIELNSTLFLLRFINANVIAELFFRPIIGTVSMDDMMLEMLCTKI

Compound | inhibition
Cc1onc(-c2ccccc2)c1-c1nnc(COC(=O)c2ccc(N(C)C)cc2)o1 | -0.6%
Cn1c(=O)n(C)c2cc(C(=O)Nc3ccc(Br)cc3)ccc21 | 4.79% (active)
O=C(Cc1ccc([N+](=O)[O-])cc1)NCCS(=O)(=O)N1CCN(c2ccccc2)CC1 | -0.22%
COc1ccccc1C(=O)Nc1ccc(NC(=O)c2ccco2)c(C)c1 | -0.21%
O=C(NCC(F)(F)F)c1ccc(S(=O)(=O)NCCc2ccc3c(c2)OCCO3)cc1 | 1.37%
FC(F)(F)c1cccc(Cc2noc(CN3CCC(N4CCCCC4)CC3)n2)c1 | 0.44%
C[C@H]1CN([C@@H](C)CO)S(=O)(=O)c2ccc(Br)cc2O[C@H]1CN(C)C(=O)c1cnccn1 | -0.34%
Cn1nc(N)c2ncc(C(Cl)(Cl)Cl)nc21 | 0.87%
COc1cc(SC)ccc1C(=O)NCCOc1ccccc1Cl | 4.52% (active)
C[C@H]1CN([C@@H](C)CO)C(=O)CCCn2cc(nn2)CO[C@@H]1CN(C)S(=O)(=O)c1cccc(C#N)c1 | -0.32%
Cc1ccc(C(=O)N[C@H](C(=O)N2CCN(c3ncccn3)CC2)C(C)C)cc1 | 1.36%
Cc1cc2ccccc2n1CCC(=O)O | 6.77% (active)
O=C(NCCc1cccc(F)c1)C1CC(O)CN1C(=O)Nc1ccccc1 (configuration not stated) | 0.98%
O=C(C1CCC1)N1CCN(c2ccccc2)CC1 | 0.59%
Cc1nc(-c2nnc(SCC(=O)Nc3cc(C(F)(F)F)cc(C(F)(F)F)c3)n2C)cs1 | 6.44% (active)
C=CCSC(CC)(CC)C(N)=O | 4.43% (active)
O=C(CSc1nnc2ccc(-c3ccncc3)nn12)N1CCCCC1 | 4.62% (active)
CCc1ccc(C(=O)NN=C2CCCCCC2)s1 | 1.24%
COc1ccc(N2CCN(C(=O)CCc3nc(-c4ccc(C)cc4)no3)CC2)cc1 | -0.22%
NS(=O)(=O)c1ccccc1NC(=O)c1c(O)c2ccccc2[nH]c1=O | 4.59% (active)
O=C(CC(c1ccccc1)c1ccccc1)NCC(O)c1ccc([N+](=O)[O-])cc1 (configuration not stated) | 0.2%
COc1ccccc1CCNC(=O)c1cnccn1 | 0.75%
CC(C)c1cc(C(=O)NC2CCCCCC2)c2ccccc2n1 | -1.68%

Compound | inhibition
O=C(c1ccc(F)cc1)n1cc(C(=S)N2CCOCC2)c2ccccc21 | 1.01%
CCOC(=O)C1CCN(C(=O)c2ccc3c(=O)n4nc(Nc5ccccc5CC)sc4nc3c2)CC1 | -2.28%
Cc1nc2ccccn2c(=O)c1NC(=O)c1ccc(Br)o1 | 1.03%
O=C(Nc1cccc(F)c1)N1C2CCC1CC(O)(c1cccnc1)C2 (configuration not stated) | 0.14%
CCc1ccc(NC(=O)CN2C(=O)CSC2=O)cc1 | 1.29%
Nc1ccc(S(=O)(=O)NC(=O)c2ccccc2)cc1 | 1.24%
Cc1cc2[nH]ncc2cc1NC(=S)NC(=O)c1ccccc1 | 5.71% (active)
N#CC1=C(N)Oc2cc(N)ccc2C1c1ccccc1 (configuration not stated) | 0.38%
COc1ccc2c(c1)CCCO[C@]21O[C@H](CCO)C[C@H](O)[C@H]1O | 0.36%
Cc1cccc(OCCC(=O)Nc2ccccc2C(N)=O)c1 | -0.79%
COc1cccc(OC)c1C(=O)NC(=S)Nc1ccc(N2CCOCC2)c(Cl)c1 | 0.83%
CC(C)n1ncc2c(C(=O)N3CCN(Cc4cccs4)CC3)cc(C3CC3)nc21 | -1.38%
O=C(CSc1ncn[nH]1)Nc1nc2c(F)c(F)c(F)cc2s1 | 0.83%
COc1ccc(N)cc1NC(=O)CN1CCOCC1 | 1.8%
Cc1cccc(OCC(=O)Nc2ccccc2F)c1 | 5.58% (active)
O=C(CSC(=S)N1CCOCC1)c1ccccc1 | -3.24%
CN(C)c1ccc(-c2nnc(-c3cccnc3)o2)cc1 | 2.53%
Nc1ccc2c(c1)C(O)c1ccc(Cl)cc1-2 (configuration not stated) | 1.37%
COCCCn1c(=O)/c(=C/c2ccccc2OC(C)C)s/c1=C(\C#N)C(=O)Nc1ccc(C(=O)O)cc1 | 1.28%
O=C(CN1C(=O)NC2(CCCCCC2)C1=O)NC1CC1 | -0.19%
Fc1ccccc1/C=N/Nc1cc(N2CCCCC2)ncn1 | 9.97% (active)
C[C@H](CO)N1C[C@H](C)[C@H](CN(C)C(=O)Nc2ccc3c(c2)OCO3)Oc2ncc(Br)cc2C1=O | 2.47%
CCN(CC)C(=O)C(C)N1c2cccc3cccc(c23)S1(=O)=O (configuration not stated) | 0.49%

Compound | inhibition
C[C@@H]1CN([C@H](C)CO)C(=O)CCCn2nncc2CO[C@@H]1CN(C)C(=O)OCc1ccccc1 | 4.4% (active)
Cc1cc2cc3n(c2nn1)N=C(Cl)CC3 | 1.28%
CCc1ccc(N(CC(=O)Nc2sc3c(c2C(=O)OC)CCCC3)S(C)(=O)=O)cc1 | 5.84% (active)
CN1CCN(/N=C/c2ccc(C#N)cc2)CC1 | 2.94%
CC1(C)CN(Cc2cccnc2)C(=O)[C@H]1CC(=O)Nc1ccc(Br)cc1 | -0.18%
Cc1nc(-c2ccc(Cl)cc2)sc1C(=O)CBr | -0.83%
COc1ccc(-c2noc(CCCC(=O)NC3CCCC3)n2)cc1OC | 0.14%
CCN(CC)C(=O)Oc1ccc(Br)cc1C(=O)Nc1ccc(F)c(Cl)c1 | 4.68% (active)
C[C@@H]1CN([C@@H](C)CO)C(=O)c2c(c3ccccc3n2C)-c2ccccc2CO[C@H]1CN(C)C(=O)C1CC1 | 0.47%
O=C(c1cccs1)N1C[C@H](n2cc(C3CC3)nn2)[C@@H](O)C[C@@H]1c1ccccc1 | 1.63%
CCC(Oc1ccccc1)C(=O)OCC(=O)Nc1c(C)nn(-c2ccccc2)c1C (configuration not stated) | 0.21%
Cc1[nH]c2ccccc2c1C(=O)C(=O)NCc1nnnn1-c1cccc(F)c1 | -0.63%
Cc1nonc1NC(=O)CSc1nc2ccccc2cc1C#N | 2.09%
COc1ccc(N(CC(=O)Nc2cccc3ccccc23)S(C)(=O)=O)c(OC)c1 | -0.73%
CCCc1ccc(S(=O)(=O)N2CCN(C(=O)c3cc(C)on3)CC2)cc1 | -0.87%
CC(=O)OC(C)C[N+](C)(C)C (configuration not stated) | 1.03%
COc1ccc(/C=C2\SC(=N)N(c3ccc(F)cc3)C2=O)cc1 | -0.7%
COc1cccc(OCC(=O)NCCS(=O)(=O)N2CCN(c3ccccc3)CC2)c1 | 0.69%
O=C1CCC(C(=O)OCC(=O)Nc2ccc(OC(F)F)cc2)=NN1 | 0.5%
O=C(CN1CCN(C(=O)c2ccco2)CC1)Nc1ccc(Cl)c(C(F)(F)F)c1 | -0.99%
CN1CCN(c2ccncc2S(=O)(=O)N2CCCC2)CC1 | 0.96%
CC1(C)COC(c2cccn2Cc2ccccc2Cl)=N1 | 5.28% (active)
COc1ccc(S(=O)(=O)N(C)C)cc1NC(=O)COC(=O)c1n[nH]c2ccccc12 | -0.33%

Compound | inhibition
COC(=O)c1c(NC(=O)CSc2nncs2)sc2c1CCCCC2 | -1.11%
O=[N+]([O-])c1ccc(C=NN=Cc2ccc([N+](=O)[O-])cc2)cc1 | 0.89%
CC1(C)CC(=O)NC=C(c2ccccc2)C1 | -0.26%
COCCCn1c(C(=O)NC2CCCCC2)cc2c(=O)n3cccc(C)c3nc21 | -1.22%
Brc1ccc(C2CC(c3ccccc3)=Nc3ccccc3N2)cc1 (configuration not stated) | 4.28% (active)
COC(=O)c1sccc1NC(=O)c1ccc(Cl)cc1 | 0.77%
COc1ccc(CN2C(=O)C(CC(=O)NCCCCc3ccccc3)CC(C(=O)N3CCOCC3)=C2C)cc1 (configuration not stated) | -0.84%
O=C(CCCN1C(=O)C(c2ccccc2)Oc2cccnc21)Nc1ccccc1Br (configuration not stated) | 0.05%
COc1cc(SC)ccc1C(=O)N(Cc1ccccc1)c1ccccc1 | -0.88%
O=C(c1ccc(F)cc1)n1c(=S)nc2ccccn21 | 5.47% (active)
CCN(CC)S(=O)(=O)N1CCC(C(=O)NC(C)CCc2ccccc2)CC1 (configuration not stated) | 0.09%
O=C(O)c1ccc(S(=O)(=O)N2CCOCC2)o1 | 6.4% (active)
CC1CN(C(=S)Nc2ccccc2F)CC(C)O1 (configuration not stated) | -0.08%
COc1ccc(-c2ccc(CN3C(CC(C)C)C(=O)N(Cc4cn(CC5CCCCC5)nn4)CCS3(=O)=O)cc2)cn1 (configuration not stated) | -0.76%
COc1ccc(/C=C2\SC(=S)N(CCC(=O)N3CCOCC3)C2=O)cc1OC | -0.88%
C[C@@H]1CN([C@H](C)CO)C(=O)c2cc(-c3ccc(F)cc3)cnc2O[C@H]1CN(C)C(=O)c1ccc(F)cc1 | -1.22%
Cc1ccc(C(=O)OC2CCCN(C)C2)cc1 (configuration not stated) | 1.89%
COCCNC(=O)CSc1nc(N)c(NC(=O)c2ccco2)c(=O)[nH]1 | 0.48%
CSc1ncccc1C(=O)N1CCCC(Nc2ccc(F)c(F)c2)C1 (configuration not stated) | -0.54%
CN(C)/C=C(/C(=O)c1ccccc1Cl)S(C)(=O)=O | -0.35%
Cc1cccc(/C(N)=N/OC(=O)c2ccccc2Cl)c1 | 4.97% (active)
CCCCCCOC(=O)NCC(O)c1ccccc1 (configuration not stated) | 4.4% (active)
C[C@@H]1Cn2cnc(C(=O)Nc3ccc(CNC(=O)OC(C)(C)C)cc3)c2C(=O)N1 | -0.54%
